Records with an inconclusive call do not appear. Activity calls are given as the source filed them. The call rests on the fitted dose curve; in most records, active means well fitted curve in the direction sought with a large enough effect; inconclusive means small, poorly fitted or top-dose-only effect, or another doubt; inactive means no such curve, though single readings can be large; an effect the other way counts as inactive or inconclusive.

Experimental findings from PubChem BioAssay (NCATS) are described below.

Experiment [1] can be described thus: qHTS for Inhibitors of Plasmodium falciparum (DD2) proliferation (AID 504314). Put shortly:
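SYBR Green DNA-fluorescence growth assay: infected RBCs at 0.3% parasitemia, 2.5% hematocrit, 72 h compound exposure, 37C, 5% CO2; overnight lysis with dye at RT; normalized to 0.29 uM artemisinin and vehicle.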
In general terms: In qHTS, concentration-response curves come from the screen itself.

Experiment [2] in a line: qHTS for Inhibitors of Plasmodium falciparum (GB4) proliferation (AID 504315). Further: nearly all actives have a fitted effect of over 50% in size. Put shortly: (§1)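 Parasite growth measured as SYBR Green DNA fluorescence (ex 485, em 535 nm) after overnight lysis following 72 h culture at 37 °C, 0.3% parasitemia, 2.5% hematocrit. Values normalized against DMSO and 0.29 uM artemisinin controls, with plate-stack correction.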
Experiment [3] is described as follows: qHTS for Inhibitors of Plasmodium falciparum (7G8) proliferation (AID 504316). Further: nearly all actives have a fitted effect of over 65% in size. Put shortly: as §1
Experiment [4] is described as follows: qHTS for Inhibitors of Plasmodium falciparum (HB3) proliferation (AID 504318). Further: nearly all actives have a fitted effect of over 60% in size. The gist of the method:
as §1

A short description of experiment [5]: qHTS for Inhibitors of Plasmodium falciparum (CP250) proliferation (AID 504320). The gist of the method: as §1
Potency means the concentration at half of the fitted maximal effect.

In the case of `COC/C=C/C1=CC2=CC(=O)C(C)(OC(=O)c3cnc4ccccc4n3)C(=O)C2=CN1C1CCCCC1` (stereo unspecified), the Potency entry in experiment [1], in experiment [2], in experiment [3], in experiment [4] and in experiment [5] was “inactive” each time.
For `C=C(C(C)=O)C(O)C=Cc1ccco1` (stereo unspecified), the Potency entry in experiment [1], in experiment [2], in experiment [3], in experiment [4] and in experiment [5] was “inactive” each time.
As for `CCN1C(=O)N[C@@H](c2cccc(C(F)(F)F)c2)[C@@H](C(=O)OC)[C@H]1C`, the Potency entry in experiment [1], in experiment [2], in experiment [3], in experiment [4] and in experiment [5] was “inactive” each time.
As to `CC1(C)O[C@@H](C(O)(c2cc(F)c(F)c(F)c2)c2cc(F)c(F)c(F)c2)[C@H](C(O)(c2cc(F)c(F)c(F)c2)c2cc(F)c(F)c(F)c2)O1`, the Potency in experiment [1] was 671 nM (active); in experiment [2], 953 nM (active); in experiment [3], 379 nM (active); in experiment [4], 536 nM (active); in experiment [5] it was 849 nM (active).
As to `C=CCN1c2ccccc2[C@]23C[C@@H](C(=O)OC)N(C(=O)CC(C)C)C2=NC(C(=O)OC)=C(C(=O)OC)[C@H]13`, the Potency result in experiment [1], in experiment [2], in experiment [3], in experiment [4] and in experiment [5] was “inactive” throughout.
Consider `CCN1C(=O)NC(c2ccco2)C(C(=O)OC)=C1C` (stereo unspecified), for which the Potency entry in experiment [1], in experiment [2], in experiment [3], in experiment [4] and in experiment [5] was “inactive” each time.
As for `COc1ccc(C2=CC3=C(Br)C(=O)C(C)(OC(=O)c4ccco4)C(=O)C3=CO2)cc1` (stereo unspecified), the Potency result in experiment [1], in experiment [2], in experiment [3], in experiment [4] and in experiment [5] was “inactive” in each case.
On to `CCCCC1=CC2=C(c3ccco3)C(=O)C(C)(OC(=O)c3ccc(OC)cc3)C(=O)C2=CN1CC(C)C` (stereo unspecified), for which the Potency entry in experiment [1], in experiment [2], in experiment [3], in experiment [4] and in experiment [5] was “inactive” throughout.
On to `COC(=O)CCC(=O)OC1(C)C(=O)C=C2C=C(C3CC3)N(C3CCCC3)C=C2C1=O` (stereo unspecified), for which the Potency entry in experiment [1], in experiment [2], in experiment [3], in experiment [4] and in experiment [5] was “inactive” each time.
`CC(C)CN1C=C2C(=O)C(C)(OC(=O)C3CCCC3)C(=O)C=C2C=C1c1ccsc1` (stereo unspecified): the Potency entry in experiment [1], in experiment [2], in experiment [3], in experiment [4] and in experiment [5] was “inactive” in each case.
Consider `COC(=O)CCC(=O)OC1(C)C(=O)C2=CN(Cc3ccccc3)C(c3ccc(OC)cc3)=CC2=C(Br)C1=O` (stereo unspecified), for which the Potency entry in experiment [1], in experiment [2], in experiment [3], in experiment [4] and in experiment [5] was “inactive” each time.
As to `CCCCC1=CC2=CC(=O)C(C)(OC(=O)CC)C(=O)C2=CN1CCN1CCOCC1` (stereo unspecified), the Potency entry in experiment [1], in experiment [2], in experiment [3], in experiment [4] and in experiment [5] was “inactive” each time.
`CCCCC1=CC2=CC(=O)C(C)(OC(=O)CC)C(=O)C2=CN1c1cccc(C#N)c1` (stereo unspecified): the Potency result in experiment [1], in experiment [2], in experiment [3], in experiment [4] and in experiment [5] was “inactive” throughout.
Consider `COC(=O)CCCC1=CC2=C(c3ccccc3)C(=O)C(C)(OC(=O)C3CCCC3)C(=O)C2=CN1C(CO)CO` (stereo unspecified), for which the Potency entry in experiment [1], in experiment [2], in experiment [3], in experiment [4] and in experiment [5] was “inactive” throughout.
In the case of `COc1cccc(CC(=O)N2CCc3nc(-c4ccccc4)c4c(c3C2)CO[C@@H](C)C4)c1`, the Potency result in experiment [2], in experiment [3], in experiment [4] and in experiment [5] was “inactive” in each case.
As to `COC(=O)CCC(=O)OC1(C)C(=O)C2=CN(C3CC3)C(c3ccc(OC)cc3)=CC2=C(Br)C1=O` (stereo unspecified), the Potency result in experiment [1], in experiment [2] and in experiment [5] was “inactive” each time.
With `CCN1C(=O)N[C@@H](c2cccc(F)c2)C(C(=O)OC)=C1C`, the Potency result in experiment [1], in experiment [2], in experiment [4] and in experiment [5] was “inactive” in each case.
As to `CC1(OC(=O)CCc2ccccc2)C(=O)C=C2C=C(c3ccc(C#N)cc3)N(C3CC3)C=C2C1=O` (stereo unspecified), the Potency result in experiment [1], in experiment [2] and in experiment [5] was “inactive” in each case.
For the compound `C=CC[C@]1(C(=O)OC)C=C[C@H](C)[C@@H](c2ccccc2)N1C(=O)C(F)(F)F`, the Potency entry in experiment [2], in experiment [3], in experiment [4] and in experiment [5] was “inactive” in each case.
Consider `COC(=O)C1=C(C)N(CC2CC2)C(=O)N[C@H]1c1ccccc1`, for which the Potency result in experiment [2], in experiment [3], in experiment [4] and in experiment [5] was “inactive” each time.
With `CCN1C(=O)N[C@@H](CCc2ccccc2)[C@H](C(=O)OC)[C@H]1C`, the Potency result in experiment [1], in experiment [2], in experiment [4] and in experiment [5] was “inactive” in each case.
With `CCN1C(=O)N[C@@H](CCc2ccccc2)C(C(=O)OC)=C1C`, the Potency result in experiment [2], in experiment [3], in experiment [4] and in experiment [5] was “inactive” in each case.
`COC(=O)C1=C(C)N(Cc2ccccc2)C(=S)NC1c1cccc(F)c1` (stereo unspecified): the Potency result in experiment [1], in experiment [2], in experiment [4] and in experiment [5] was “inactive” each time.
For `C=CCN1c2ccccc2[C@]23C[C@@H](C(=O)OC)N(C(=O)c4ccco4)C2=NC(C(=O)OC)=C(C(=O)OC)[C@H]13`, the Potency result in experiment [2], in experiment [3], in experiment [4] and in experiment [5] was “inactive” in each case.
Take `C=CC1=C2C=C(C3CC3)N(CCCCO)C=C2C(=O)C(C)(OC(=O)c2ccco2)C1=O` (stereo unspecified): the Potency entry in experiment [1], in experiment [2], in experiment [4] and in experiment [5] was “inactive” throughout.
Consider `CC(C)C(=O)N[C@@H]1CCCN1C(=O)C=Cc1ccccc1`, for which the Potency result in experiment [1], in experiment [2] and in experiment [5] was “inactive” throughout.
Take `COC(=O)CCCC1=CC2=CC(=O)C(C)(OC(=O)c3cccs3)C(=O)C2=CN1Cc1ccc2c(c1)OCO2` (stereo unspecified): the Potency result in experiment [1], in experiment [2], in experiment [4] and in experiment [5] was “inactive” in each case.
Regarding `C=CCOC(=O)N[C@H](C(C(=O)OC)=C(C)NCc1ccccc1)c1cccc(F)c1`, the Potency entry in experiment [1], in experiment [2], in experiment [4] and in experiment [5] was “inactive” each time.
Consider `O=C1c2cc(Br)ccc2O[C@@H](c2ccc3c(c2)OCO3)[C@@H]1O`, for which the Potency entry in experiment [1], in experiment [2] and in experiment [5] was “inactive” throughout.
